Our source for the growth values is PubChem BioAssay (NCI).

Molecules are shown by their SMILES. The panel holds about 83,000 compounds, 20% with a hit somewhere; the sample as a whole holds those more often.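 Cells were grown in 96-well plates and exposed to the test compound at a single concentration for 48 hours; results are reported as percent growth, with values below 10 considered active.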 Active and inactive are the calls of the source.

This assay relates to HL-60(TB) leukemia. Description: NCI-60 one-dose screen, 48 h (100 = growth as untreated, 0 = no growth, -100 = all killed). Conditions: 10 µM unless noted.
`COc1ccc(-c2nc3sc(C4CC4)nn3c2/C=C2/C(=O)Nc3ccc(OC)cc32)cc1`: the growth was 97% (inactive).
The value for `CCCCCCCCCCCCCCCCn1cc[n+](C)c1` was 45.7% (inactive).
To `CN1C(=O)N2CN3CCCN(C3)CN3C(=S)NC1C23` (stereo not drawn) belongs 99.8% (inactive).
The value for `Cc1ccc[n+](CCC(N)=O)c1` was 86.6% (inactive).
As to `CC/C(=C(/c1ccc(Cl)cc1)c1ccc(OCCN2CCOCC2)cc1)c1ccccc1`, the growth is 104% (inactive).
To `CCCCc1nc(Cl)c(C2CC(c3ccc(Cl)cc3)=NN2c2cc(Cl)cc(Cl)c2)[nH]1` (stereo not drawn) belongs 35.4% (inactive).
Take `COc1cc2cc3c(nc2cc1OC)CCN3Cc1ccc(NC(=O)Nc2ccc(F)cc2F)cc1`: the growth is 80.5% (inactive).
`CCCCCCCCCC(=O)Oc1ccc(/C(=C(/C)Cc2cccc(OC)c2)c2ccc(OCCN(C)C)cc2)cc1`: the growth is 112% (inactive).
Take `CC(C)C(C)(C)c1ccc(O)cc1`: the growth is 104% (inactive).
To `Cc1ccc(C2=NN(c3ccc(S(=O)(=O)NC(=O)NCc4ccccc4)cc3)C(c3ccc(N(C)C)cc3)C2)c(C)c1` (stereo not drawn) belongs -1.6% (active); to `C=C1C(=O)O[C@H]2[C@H]1CC/C(Cn1cc(-c3cc(C)c(C)cc3C)nn1)=C\CC[C@@]1(C)O[C@@H]21`, -9.09% (active); to `COc1cc(C)ccc1Oc1nc(Nc2ccc(N3CCOCC3)cc2)ncc1NC(=O)Nc1cc(C(F)(F)F)cc(C(F)(F)F)c1`, 42.4% (inactive).
To `CCCc1c(OC(=O)c2ccccc2)nc2[nH]c(=O)sc2c1C` belongs 98% (inactive).
